This is an account of results in PubChem BioAssay (EPA / NIEHS).

Activity calls are given as the source filed them. The calls were made as follows: active = hit-call score of the fitted dose curve at least 0.9, where 1 is the maximum; inactive = score below 0.9.

The nature of assay [1]: ATG_CRE_CIS: Attagene CIS-FACTORIAL HepG2 Assay for human cAMP Responsive Element (CRE) binding protein 3 (AID 2282926). Conditions: HepG2 CRE cis-reporter, Attagene multiplexed mRNA; actives raise or lower the signal. A digest of the protocol:
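We dosed HepG2 cells bearing multiple cis-promoter reporter units for 24 h and measured reporter mRNA by RT-PCR with capillary electrophoresis detection. Bidirectional concentration-response fitting used DMSO as negative control.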

Assay [2] deals with CCAAT/enhancer-binding protein beta (Homo sapiens) (UniProt P17676). Nature of the assay: ATG_C_EBP_CIS: Attagene CIS-FACTORIAL HepG2 Assay for human CCAAT/Enhancer Binding Protein (C/EBP) beta (AID 2282927). The settings on record: HepG2 Attagene cis-factorial transcription factor reporter; actives raise or lower the signal. A digest of the protocol: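 Endogenous transcription factor activity in human liver HepG2 cells is inferred from induction of a CEBPB-linked reporter mRNA. Exposure lasts 24 h; activity is fitted in both directions relative to DMSO.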

Assay [3] in a line: ATG_DR4_LXR_CIS: Attagene CIS-FACTORIAL HepG2 Assay for human Liver X Receptor (LXR), DR4 submotif (AID 2282929). Conditions: HepG2 Attagene DR4 cis-reporter, mRNA transcription; actives raise or lower the signal. Summed up:
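HepG2 cells were transiently transfected with multiple cis-regulated reporter units and dosed for 24 hours. The DR4 reporter mRNA was quantified by RT-PCR, 6-FAM labelling and capillary electrophoresis. Bidirectional fits used DMSO as baseline.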

Assay [4] deals with Aryl hydrocarbon receptor (Homo sapiens) (UniProt P35869). Nature of the assay: ATG_Ahr_CIS: Attagene CIS-FACTORIAL HepG2 Assay for human Aryl Hydrocarbon Receptor (Ahr) (AID 2282930). The settings on record: HepG2 AhR cis-factorial reporter transcription; actives raise or lower the signal. A digest of the protocol:
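Transient MRTU transfection of HepG2 → 24 h compound exposure → total RNA, oligo(dT) RT → PCR, 6-FAM extension, HpaI cut → CE fluorescence. DMSO = baseline; bidirectional curve fit.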

Assay [5] in a line: ATG_AP_1_CIS: Attagene CIS-FACTORIAL HepG2 Assay for human Activator Protein 1 (AP-1) (AID 2282931). Conditions: HepG2 Attagene cis-factorial AP-1 reporter mRNA; actives raise or lower the signal. A digest of the protocol: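 HepG2 cells transiently transfected with cis-element-driven reporter transcription units, dosed for 24 hours. Reporter mRNA measured by RT-PCR, 6-FAM labelling, HpaI digestion and capillary electrophoresis. Bidirectional fitting against DMSO baseline.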

A short description of assay [6]: ATG_AP_2_CIS: Attagene CIS-FACTORIAL HepG2 Assay for human Activator Protein 2 (AP-2) (AID 2282932). Conditions: HepG2 AP-2 cis-reporter, Attagene transcription factor profiling; actives raise or lower the signal. A digest of the protocol:
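Step one: transient transfection of HepG2 with reporter transcription units. Step two: 24 h chemical exposure. Step three: RNA extraction, RT-PCR, labelled fragment analysis by capillary electrophoresis; DMSO serves as baseline.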

Assay [7] is described as follows: ATG_BRE_CIS: Attagene CIS-FACTORIAL HepG2 Assay for human Bone Morphogenetic Protein (BMP) Response Element (BRE) (AID 2282933). Conditions: HepG2 BMP response element reporter, Attagene transcription factor profiling; actives raise or lower the signal. Summed up:
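After a 24 h chemical treatment, transiently transfected HepG2 cells were lysed for RNA; reporter transcripts were quantified by fluorescent RT-PCR and capillary electrophoresis, normalised to DMSO.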

The target in assay [8] is Transcription factor E2F1 (Homo sapiens) (UniProt Q01094). Description: ATG_E2F_CIS: Attagene CIS-FACTORIAL HepG2 Assay for human E2F Transcription Factor 1 (AID 2282935). The settings on record: HepG2 Attagene cis-reporter, E2F reporter RNA transcripts; actives raise or lower the signal. A digest of the protocol:
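Total RNA from 24 h-treated, reporter-transfected HepG2 cells undergoes DNase I treatment, oligo(dT) reverse transcription, PCR and 6-FAM primer extension before capillary electrophoresis.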

The nature of assay [9]: ATG_E_Box_CIS: Attagene CIS-FACTORIAL HepG2 Assay for human Enhancer Box (E-box) (AID 2282936). The settings on record: HepG2 E-box cis-reporter transcription, actives raise or lower the signal. A digest of the protocol: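 DMSO served as negative control and baseline for bidirectional fitting. Human hepatoma HepG2 cells, transiently transfected with cis-reporter constructs, were dosed 24 h; reporter mRNA read by RT-PCR and capillary electrophoresis.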

The nature of assay [10]: ATG_M_61_CIS: Attagene CIS-FACTORIAL HepG2 Assay for M61 Transcription Factor (Internal Marker) (AID 2282937). Conditions: HepG2 Attagene CIS-FACTORIAL M61 internal marker reporter; actives raise or lower the signal. A digest of the protocol:
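HepG2 cells transiently transfected with multiplexed cis-promoter reporter units reporting endogenous transcription factor activity, measured 24 h after dosing. Reporter mRNA quantified by RT-PCR and capillary electrophoresis; bidirectional fit against DMSO baseline.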

A short description of assay [11]: ATG_EGR_CIS: Attagene CIS-FACTORIAL HepG2 Assay for human Early Growth Response 1 (EGR1) (AID 2282938). Conditions: HepG2 Attagene CIS-FACTORIAL EGR reporter mRNA; actives raise or lower the signal. A digest of the protocol:
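HepG2 cells transiently transfected with cis-element-driven multiplexed reporter units, dosed for 24 h. EGR1-element reporter mRNA quantified by RT-PCR, 6-FAM labelling, HpaI digestion and capillary electrophoresis; bidirectional fit versus DMSO.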

Assay [12] can be described thus: ATG_M_19_CIS: Attagene CIS-FACTORIAL HepG2 Assay for M19 Transcription Factor (Internal Marker) (AID 2282939). The settings on record: HepG2 Attagene CIS-FACTORIAL M19 internal marker reporter; actives raise or lower the signal. A digest of the protocol: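 In this multiplexed cell assay, transiently transfected HepG2 reporter units report endogenous transcription-factor activity; after 24 hours of treatment, labelled reporter cDNA fragments are quantified by capillary electrophoresis and fitted bidirectionally against DMSO.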

Assay [13] is described as follows: ATG_ERE_CIS: Attagene CIS-FACTORIAL HepG2 Assay for Estrogen Response Element (ERE) (AID 2282940). The settings on record: HepG2 ERE cis-reporter, Attagene RNA transcript; actives raise or lower the signal. Summed up:
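Measuring endogenous transcription factor output, the assay doses transfected HepG2 cells for 24 hours and quantifies reporter transcripts by fluorescent RT-PCR and capillary electrophoresis, with DMSO as baseline.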

Assay [14] is described as follows: ATG_Ets_CIS: Attagene CIS-FACTORIAL HepG2 Assay for human Erythroblast Transformation Specific (ETS) (AID 2282941). The settings on record: HepG2 ETS cis-reporter transcription, actives raise or lower the signal. Summed up: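 Human HepG2 hepatoma cells were transiently transfected with promoter-driven reporter constructs and treated for 24 hours. Reporter transcripts were quantified by RT-PCR with fluorescent primer extension; bidirectional curve fitting used DMSO as reference.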

Assay [15] has as its target Hepatocyte nuclear factor 3-beta (Homo sapiens) (UniProt Q9Y261). Nature of the assay: ATG_FoxA2_CIS: Attagene CIS-FACTORIAL HepG2 Assay for human Forkhead box A2 (FOXA2) (AID 2282942). The settings on record: HepG2 cis-reporter transcription factor activity, 24 h; actives raise or lower the signal. Summed up: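 HepG2 transiently transfected with a multiplexed cis-promoter reporter library read endogenous FOXA2 activity. After 24 h compound exposure, reporter mRNA was quantified by RT-PCR, HpaI digestion and capillary electrophoresis. Bidirectional fit against DMSO.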

Assay [16] can be described thus: ATG_FoxO_CIS: Attagene CIS-FACTORIAL HepG2 Assay for human Forkhead box O (FoxO) (AID 2282943). The settings on record: HepG2 Attagene cis-reporter, FoxO element, mRNA; actives raise or lower the signal. A digest of the protocol: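 HepG2, transient MRTU transfection (cis element, endogenous TFs). Dose 24 h. TriZol RNA → oligo(dT) RT → PCR → 6-FAM primer extension → HpaI cut → CE. Gain/loss vs DMSO.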

Assay [17] can be described thus: ATG_GATA_CIS: Attagene CIS-FACTORIAL HepG2 Assay for human GATA Binding Protein (AID 2282944). The settings on record: HepG2 GATA cis-element reporter, Attagene multiplex mRNA; actives raise or lower the signal. A digest of the protocol:
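Measures endogenous transcription factor-driven reporter mRNA in HepG2 cells transiently carrying cis-regulated constructs. 24 h dosing; RNA via oligo(dT) reverse transcription, PCR, HpaI digestion, capillary electrophoresis; fitted relative to DMSO.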

A short description of assay [18]: ATG_GLI_CIS: Attagene CIS-FACTORIAL HepG2 Assay for human Zinc Finger Protein GLI1 (AID 2282945). The settings on record: HepG2, Attagene cis-factorial reporter mRNA, GLI element; actives raise or lower the signal. Summed up:
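Bidirectional curve fits relative to DMSO, using reporter mRNA levels from RT-PCR plus capillary electrophoresis. Cells were HepG2 transiently carrying cis-regulated reporter constructs, harvested 24 h after dosing.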

Assay [19] has as its target Retinoic acid receptor alpha (Homo sapiens) (UniProt P10276). Description: ATG_DR5_RAR_CIS: Attagene CIS-FACTORIAL HepG2 Assay for human Retinoic Acid Receptor Alpha (RARE), DR5 submotif (AID 2282934). Conditions: HepG2 Attagene cis-factorial RARE DR5 reporter, mRNA; actives raise or lower the signal. Summed up:
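Transient MRTU transfection of HepG2; 24 h compound treatment; TriZol RNA, oligo(dT) RT, PCR, FAM labelling, capillary electrophoresis. Bidirectional fit vs DMSO. Endogenous TF activity at DR5 RARE.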

Sequence of Retinoic acid receptor alpha (Homo sapiens) (P10276 whole entry, looked up): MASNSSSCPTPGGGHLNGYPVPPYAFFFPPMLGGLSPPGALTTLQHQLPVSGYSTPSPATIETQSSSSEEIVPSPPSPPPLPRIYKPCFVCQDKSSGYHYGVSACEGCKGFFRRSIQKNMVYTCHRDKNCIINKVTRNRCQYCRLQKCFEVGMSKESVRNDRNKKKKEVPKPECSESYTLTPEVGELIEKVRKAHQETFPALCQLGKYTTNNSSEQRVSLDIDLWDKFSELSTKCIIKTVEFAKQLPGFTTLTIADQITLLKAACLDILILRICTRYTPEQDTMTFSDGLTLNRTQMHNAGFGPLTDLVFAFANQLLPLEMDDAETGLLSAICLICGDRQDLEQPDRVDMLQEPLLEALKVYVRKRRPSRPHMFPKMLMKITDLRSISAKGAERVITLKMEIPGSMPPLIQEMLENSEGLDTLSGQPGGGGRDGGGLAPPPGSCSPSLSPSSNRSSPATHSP
Sequence of Transcription factor E2F1 (Homo sapiens) (Q01094 whole entry, looked up): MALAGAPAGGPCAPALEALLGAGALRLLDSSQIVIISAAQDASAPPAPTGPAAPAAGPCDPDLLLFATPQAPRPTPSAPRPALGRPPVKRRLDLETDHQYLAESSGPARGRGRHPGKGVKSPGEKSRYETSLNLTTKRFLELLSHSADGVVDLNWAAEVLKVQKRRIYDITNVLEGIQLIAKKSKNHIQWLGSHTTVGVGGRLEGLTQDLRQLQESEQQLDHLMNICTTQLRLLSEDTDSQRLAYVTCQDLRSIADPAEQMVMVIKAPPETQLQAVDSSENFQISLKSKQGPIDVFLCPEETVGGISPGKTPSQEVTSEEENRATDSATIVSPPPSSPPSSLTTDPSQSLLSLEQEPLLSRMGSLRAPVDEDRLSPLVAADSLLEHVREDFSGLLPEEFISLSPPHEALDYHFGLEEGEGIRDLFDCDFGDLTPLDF
Sequence of Hepatocyte nuclear factor 3-beta (Homo sapiens) (Q9Y261 whole entry, looked up): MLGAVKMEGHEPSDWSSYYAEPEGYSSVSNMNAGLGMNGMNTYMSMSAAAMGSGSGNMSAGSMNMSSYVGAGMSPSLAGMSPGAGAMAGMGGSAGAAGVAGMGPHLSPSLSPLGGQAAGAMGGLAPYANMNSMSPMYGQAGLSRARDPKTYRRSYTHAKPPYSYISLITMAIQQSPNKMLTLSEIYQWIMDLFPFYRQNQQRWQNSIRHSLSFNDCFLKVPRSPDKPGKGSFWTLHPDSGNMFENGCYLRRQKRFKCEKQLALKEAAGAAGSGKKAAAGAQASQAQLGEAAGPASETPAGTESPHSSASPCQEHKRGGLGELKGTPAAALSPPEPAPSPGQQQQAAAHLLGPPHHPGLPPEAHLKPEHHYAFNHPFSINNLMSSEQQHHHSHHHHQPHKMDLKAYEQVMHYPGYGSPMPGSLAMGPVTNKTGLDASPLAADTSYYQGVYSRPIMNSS
Sequence of CCAAT/enhancer-binding protein beta (Homo sapiens) (P17676 whole entry, looked up): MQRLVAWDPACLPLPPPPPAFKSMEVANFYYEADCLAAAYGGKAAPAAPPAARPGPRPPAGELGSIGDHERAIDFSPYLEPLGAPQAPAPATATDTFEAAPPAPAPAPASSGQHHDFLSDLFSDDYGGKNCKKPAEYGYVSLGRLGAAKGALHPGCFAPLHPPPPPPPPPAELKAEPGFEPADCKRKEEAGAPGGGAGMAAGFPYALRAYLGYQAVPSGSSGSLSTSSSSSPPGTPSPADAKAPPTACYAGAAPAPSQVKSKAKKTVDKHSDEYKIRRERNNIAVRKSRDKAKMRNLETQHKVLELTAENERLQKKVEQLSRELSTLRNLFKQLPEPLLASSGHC
Sequence of Aryl hydrocarbon receptor (Homo sapiens) (P35869 whole entry, looked up): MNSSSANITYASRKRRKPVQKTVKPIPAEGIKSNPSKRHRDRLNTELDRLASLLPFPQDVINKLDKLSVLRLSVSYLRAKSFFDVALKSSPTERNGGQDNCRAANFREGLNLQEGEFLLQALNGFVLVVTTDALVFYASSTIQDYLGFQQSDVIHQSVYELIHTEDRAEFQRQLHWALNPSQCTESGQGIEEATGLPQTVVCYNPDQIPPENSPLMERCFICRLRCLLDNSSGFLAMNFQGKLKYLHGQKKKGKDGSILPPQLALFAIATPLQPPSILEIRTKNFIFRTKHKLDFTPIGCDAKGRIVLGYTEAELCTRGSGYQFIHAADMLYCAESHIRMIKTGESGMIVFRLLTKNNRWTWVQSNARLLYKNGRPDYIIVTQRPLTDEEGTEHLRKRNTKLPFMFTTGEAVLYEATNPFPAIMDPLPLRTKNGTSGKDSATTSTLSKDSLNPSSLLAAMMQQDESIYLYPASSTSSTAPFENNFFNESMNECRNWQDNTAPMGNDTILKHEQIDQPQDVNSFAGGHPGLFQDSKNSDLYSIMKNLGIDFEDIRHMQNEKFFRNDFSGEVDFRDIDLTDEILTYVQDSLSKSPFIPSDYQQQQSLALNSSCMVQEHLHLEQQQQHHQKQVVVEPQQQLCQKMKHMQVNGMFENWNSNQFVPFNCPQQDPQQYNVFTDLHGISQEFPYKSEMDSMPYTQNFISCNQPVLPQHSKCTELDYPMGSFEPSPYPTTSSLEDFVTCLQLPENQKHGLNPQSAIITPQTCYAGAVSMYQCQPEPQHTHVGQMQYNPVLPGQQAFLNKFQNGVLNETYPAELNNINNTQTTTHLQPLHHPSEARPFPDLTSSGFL

`Cc1ccc([N+](=O)[O-])cc1`: the call in assay [1], in assay [2], in assay [3], in assay [4], in assay [5] and in assay [6] was inactive. Moreover, the compound was called inactive in assay [7], in assay [8], in assay [9], in assay [10], in assay [11] and in [12]. For the same compound, the result in assay [13], in assay [14], in assay [15], in assay [16], in assay [17] and in assay [18] was inactive.
Turning to `O=C(Nc1ccccc1)c1ccccc1I`, the compound was called inactive in assay [1], in [2], in assay [4], in assay [5], in assay [6] and in assay [7]. For the same compound, the call in assay [19], in assay [8], in [9], in [10], in assay [11] and in assay [14] was inactive. The compound was called inactive in assay [15], in [16], in assay [17] and in assay [18]. In addition, in [13], the half-maximal activity concentration (AC50) is 30.3 µM (active).
For `CC(C)(C)OOC(=O)c1ccccc1`, the result in [1], in assay [2], in assay [3], in assay [4], in assay [6] and in assay [7] was inactive. Also, the compound was classed as inactive in assay [19], in [9], in assay [10], in assay [11], in [14] and in assay [15]. The compound was classed as inactive in assay [17] and in [18]. For the same compound, the half-maximal activity concentration (AC50) was 130 µM (active) in assay [5] and 156 µM (active) in assay [16].
On to `CS(=O)(=O)NC(=O)c1cc(Oc2ccc(C(F)(F)F)cc2Cl)ccc1[N+](=O)[O-]`, for which the compound was classed as inactive in [1], in assay [2], in [4], in assay [5], in [6] and in [7]. Also, the call in assay [19], in assay [8], in [9], in assay [10], in assay [11] and in [14] was inactive. Further, the call in assay [15], in assay [16], in [17] and in assay [18] was inactive.
On to `Clc1ccc(C(c2ccc(Cl)cc2)C(Cl)Cl)cc1`, for which the AC50 in assay [1] was 54.5 µM (active); in assay [2], 54.8 µM (active); in assay [3] it was 17.1 µM (active); in assay [5] it was 50.9 µM (active); in assay [6] it was 54.5 µM (active); in assay [11], 45.1 µM (active). Moreover, the results for the AC50 in assay [13], in assay [14] and in assay [18] were 19.3 µM (active), 53.8 µM (active) and 45.9 µM (active), respectively. The result in assay [4], in [7], in assay [9], in [10], in [12] and in [15] was inactive. For the same compound, the call in assay [16] and in assay [17] was inactive.
With `CCN(CC)N=O`, the result in assay [1], in assay [2], in [4], in [5], in [6] and in assay [7] was inactive. The compound was called inactive in assay [19], in assay [8], in assay [9], in assay [10], in assay [11] and in assay [14]. The outcome in assay [15], in assay [16], in assay [17] and in [18] was inactive.
For the compound `c1ccc2c(c1)-c1cccc3cccc-2c13`, the call in assay [1], in assay [2], in [5], in assay [6], in assay [7] and in assay [19] was inactive. For the same compound, the outcome in assay [9], in assay [10], in assay [11], in assay [14], in assay [15] and in assay [16] was inactive. Further, the result in [17] and in [18] was inactive. Also, the AC50 in assay [12] is 0.00801 µM (active).

The AC50 is the midpoint of the concentration-response curve, whichever way the signal moves.
